# In PubChem BioAssay (NCI):
# This is part of a sample that, as a whole, favours compounds with a hit. Of some 83,000 tested, about 20% had one in any assay.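 Step 1: grow cells in 96-well plates. Step 2: add test compound at a single concentration. Step 3: incubate 48 h. Step 4: record percent growth.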 Unmarked numbers belong to inactive results. Calls of active or inactive are those of the source. Rule for the calls: active = growth percent below 10; inactive = the rest.
# System: HL-60(TB) leukemia
# Test: NCI-60 one-dose screen, 48 h (100 = growth as untreated, 0 = no growth, -100 = all killed)
# Settings: 10 µM unless noted
row,SMILES,growth
1,COc1ccc(/C=C/C(=O)c2cc3c(N)c(C(=O)Nc4cccc5ccccc45)sc3nc2C)cc1,81.9%
2,O=C(c1ccc(F)cc1)C1CCN(CCn2c(=O)[nH]c3ccccc3c2=O)CC1,97.3%
3,C[N+](C)(C)CN1C(=O)c2ccccc2C1=O,96.1%
4,CC[C@@H]1O[C@H](O[C@@H](c2cnc[nH]2)[C@H](NC(=O)c2nc([C@H](CC(N)=O)NC[C@@H](N)C(N)=O)nc(N)c2C)C(=O)N[C@H](C)[C@H](O)[C@H](C)C(=O)N[C@@H](C(=O)NCCc2nc(-c3nc(C(=O)NCCCCN=C(N)N)cs3)cs2)[C@@H](C)O)[C@H](O[C@@H]2O[C@H](CO)[C@H](O)[C@H](OC(N)=O)[C@@H]2O)[C@H](C)[C@@H]1C,84.4%
5,CCOC(=O)C1=C(C)NC(=O)NC1c1ccc(OCC(=O)N/N=C/c2ccc(Cl)cc2)cc1 (stereo not drawn),98.3%
6,CCOC(=O)c1ccc(Nc2ncnc3c2cnn3-c2cccc(F)c2)cc1,109%
7,CNS(=O)(=O)c1n[nH]nc1-c1cc(C(C)(C)C)c(O)c(C(C)(C)C)c1,95%
8,Nc1nc2ccc3[nH]ncc3c2c2c1CCCC2,-23.4% (active)
9,COC(=O)/C=C/C(=O)c1cc(C)cc(C)c1O,86.6%
10,COc1ccc2nc3cc(Cl)ccc3c(Nc3ccc(O)c(CN4CCCC4)c3)c2c1,-51% (active)
11,OCc1cnccc1NCCCOc1ccccc1,89.4%
12,CC[N+](C)(CC)CCO,96.9%
13,COc1ccc(C2=C/C(=C\c3ccc(Cl)cc3)C(=O)NN2C(=S)NN)cc1,93.3%
14,CN1C(=O)N(C)C2Nn3c(s/c(=C\c4ccccc4)c3=O)=NC21 (stereo not drawn),95.2%
15,O=C(Nc1ccc(F)cc1)ON=C1CCCCC1,86.8% [100 µM]
16,O=C(Nc1ccc([N+](=O)[O-])cc1)c1cc2ccccc2cc1O,-16.7% (active)
17,O=[N+]([O-])c1cc(Br)c2cccc3c2c1CC3,94.4%
18,CC1=CC2C(C(O)CC3(C)C2CC(C)C32OCOC23COCO3)C2(C)C/C(=C/O)C(=O)C=C12 (stereo not drawn),-12.3% (active)
19,N#C/C(=C/C=C/c1cccc(Cl)c1)S(=O)c1ccccc1 (stereo not drawn),-18.9% (active)
20,CC(=O)[C@H]1CC[C@H]2[C@@H]3CC[C@@H]4CC=C(C=O)C[C@]4(C)[C@H]3CC[C@]12C,78.2%
21,O=C1Nc2ccc(Br)cc2C1=N/C=c1\[nH]c(=O)/c(=C/c2ccc(Cl)cc2)s1,100%
22,COc1ccccc1CNCCCN1C(=O)c2ccc3c4c(ccc(c24)C1=O)C(=O)N(CCCNCCNCCCN)C3=O,0.848% (active)

row,SMILES,growth
1,CCCCn1c(=O)[nH]c(N)c(C(c2ccc(F)cc2)c2c(N)[nH]c(=O)n(CCCC)c2=O)c1=O,78.7%
2,O=C(CCc1nnc2sc(Cc3ccccc3Cl)nn12)c1nc2ccccc2[nH]1,104%
3,CN1C(=O)/C(=C/c2ccc(C(=O)Nc3ncc(Cc4cccc(C(F)(F)F)c4)s3)cc2)SC1=S,43.3%
4,COC(=O)c1ccc2c(c1)nc(-c1ccc(O)c(OC)c1)n2-c1cc(C(C)(C)C)[nH]n1,103%
5,COc1ccc(C2CC(c3cccs3)=NN2c2ccc(S(N)(=O)=O)cc2)cc1 (stereo not drawn),73.7%
6,COc1ccc2c(c1)[nH]c1c(/C=C/c3ccccc3)nccc12,61.1%
7,Oc1c(CN2CCCC2)cc(COCc2ccccc2)c2cccnc12,10.6%
8,COc1cc2c(cc1O)CC[C@@H]1[C@@H]2CC[C@]2(C)[C@@H](OCCCN(C)C)CC[C@@H]12,-48.5% (active)
9,CC1=CC(=O)C=CC1=Nc1ccc(N(C)C)cc1,-1.75% (active)
10,C[C@@H](C[C@H](CCO)c1cc(C(F)(F)F)cc(C(F)(F)F)c1)c1ccc2ccccc2c1,93.5%
11,NNC(=O)NO,94.4%
12,C=C(C)[C@@H]1C[C@@H]2Cc3ccc(Cl)c(C)c3N1O2,3.4% (active)
13,O=C(Oc1ccccc1)c1cc(O)c(O)c(O)c1,-5.58% (active)
14,COC(=O)c1cc([N+](=O)[O-])cc([N+](=O)[O-])c1Cl,55.4%
15,CS(=O)(=O)Nc1cc(-c2ccc3ncnc(Nc4ccc5c(cnn5Cc5ccc(F)cc5)c4)c3c2)cnc1Cl,23%
16,C=C[Si](OC(C)=O)(OC(C)=O)OC(C)=O,94.3%
17,COc1ccccc1/C=C\C(=O)c1ccccc1,48.3%
18,CCOC(=O)NNc1cccc(Cl)c1,110%
19,CCN(CC)CCCC(C)Nc1c(C)cnc2cc(Cl)c(C)cc12 (stereo not drawn),65.9%
20,Cc1ccc(C(=O)N/N=C/c2cccc([N+](=O)[O-])c2)cn1,74%
21,c1ccc2c(-c3nccs3)c[nH]c2c1,85.1%
22,COc1cc(C#Cc2ccc(=O)oc2C#Cc2ccccc2)cc(OC)c1OC,34.2%

row,SMILES,growth
1,NC1C(N)C(N)C1N (stereo not drawn),93.8%
2,CCn1cc(C2NC(=O)c3cc(F)ccc3N2)c2cccc(Cl)c21 (stereo not drawn),-50% (active)
3,CCC(C)N(c1ccc(Cl)cc1)c1nc(-c2ccc(Br)cc2)cs1 (stereo not drawn),100%
4,CN1CCN(c2ccc3nc(-c4[nH]ncc4Nc4ncnc5c4OCCCN5)[nH]c3c2)CC1,-28.7% (active)
5,CCCCCCCCCCCCCCCCCC(=O)Nc1ccc(O)cc1,5.77% (active)
6,CC(=O)Nc1ccc(C(=O)Nc2cc(-c3ccccc3)ccc2N)cc1,65.5%
7,COc1cccc(-c2nc3cc(NC(=O)c4ccc(Cl)c(C#N)c4)ccc3o2)c1,100%
8,O=c1[nH]cc(/C=N\Nc2ccccc2)c(=O)[nH]1,0.751% (active)
9,COc1ccc(C2C(C#N)=C(N)Oc3c2sc2c(F)cccc32)cc1 (stereo not drawn),-29% (active)
10,CCCCCc1c(C)[nH]c(/C=C2\N=C(c3ccc[nH]3)C=C2CC)c1C,-62% (active)
11,C[C@H](NC(=O)[C@@H]1CSSC[C@@H](NC(=O)Cc2nc3ccccc3cc2O)C(=O)NCC(=O)N1C)c1ccccc1,32.1%
12,COc1cc(C2=NN(C=O)C(c3cccc(Nc4ccnc5cc(Cl)ccc45)c3)C2)cc(OC)c1OC (stereo not drawn),75.4%
13,CCN1C(=O)N(CC)C2C1NN=c1s/c(=C\c3cccc(F)c3)c(=O)n12 (stereo not drawn),-16.9% (active)
14,COc1cccc(-c2nc(-c3ccc(NC(=O)OC(C)C)cc3)[nH]c2-c2ccnc(Br)c2)c1,-39.9% (active)
15,N#C/C(=C\c1ccc(Br)cc1)n1nnc2cc(Cl)c(Cl)cc21,-0.568% (active)
16,CC(=O)c1c(Nc2cccc(F)c2)[nH]c2c(Cl)cc(Cl)c(Cl)c2c1=O,-36.5% (active)
17,Cc1c(F)cccc1NC(=O)c1sc2nc3c(cc2c1N)CCCCC3,6.49% (active)
18,CC1OC(Oc2c(-c3ccc(O)c(O)c3)oc3cc(O)cc(O)c3c2=O)C(O)C(O)C1O (stereo not drawn),106%
19,Nc1ccc(S(=O)(=O)Nc2ccsc2-c2nc(-c3ccccc3)no2)cc1,35.1%
20,N#CC(C#N)N=Nc1ccc(Cl)cc1,-26.8% (active)
21,O=C(Nc1ccc(Cl)cc1)Nc1ccc(Nc2nncc3ccccc23)cc1,18.1%
22,OCc1cccc(F)c1,107%

row,SMILES,growth
1,Nc1nc2c(c(=O)[nH]1)C(c1ccc3c(c1)OCO3)C=C(C(=O)O)N2 (stereo not drawn),111%
2,CCN(CC)C(=S)SSC(=S)N(CC)CC,73.7%
3,CCOC(=O)c1cc(N)nc2ccccc12,104%
4,CN1C/C=C\CCOc2cccc(c2)-c2ccnc(n2)Nc2cccc(c2)C1,-51.9% (active)
5,COc1cc([C@@H]2c3cc4c(cc3[C@H](OC3OC5COC(c6ccccc6)OC5C(O)C3O)[C@H]3COC(=O)[C@H]23)OCO4)cc(OC)c1OC (stereo partly drawn),-33.6% (active)
6,COc1cc(-c2nn(-c3cccc(NC(=O)Nc4ccc(Cl)c(Cl)c4)c3)cc2-c2ccncc2)ccc1Cl,-18.1% (active)
7,Cc1ccccc1CCO,100%
8,CCOC(=O)c1c[nH]n2c(=S)ncnc12,91.2%
9,C#CCOC(=O)/C=C/c1cn(-c2ccccc2)nc1-c1ccc(OC)cc1,110%
10,Fc1ccc(-c2nnc(N3CCOCC3)c3ccccc23)cc1,264%
11,CC1CCCCN1CCCNC(=O)c1ccc2c(c1)sc1nc(-c3ccc(F)cc3)cn12 (stereo not drawn),74.1%
12,COc1cc2oc(-c3cccc(C(=O)Nc4ccc(Br)cc4)c3)cc(=O)c2c(OC)c1OC,38.6%
13,COc1ccc(-c2nc(N)n(C(=S)Nc3ccccc3)n2)cc1,96.4%
14,CS(=O)(=O)c1ccc(-c2[nH]c3ccc(F)cc3c2/C=N/NC(N)=S)cc1,-50.2% (active)
15,O=C1c2ccccc2C(=O)c2c1ccc1c(=O)n(-c3ccccc3C(F)(F)F)nnc21,-42% (active)
16,C/C(Cc1ccc(Cl)cc1)=C(\c1ccc(OCCN2CCCCCC2)cc1)c1ccc(OC(=O)Cc2ccccc2)cc1,15.8%
17,C/C(=C\c1ccc2ccccc2c1)[N+](=O)[O-],-25.7% (active)
18,CC(C)Cc1ccc(C(C)C(=O)NCc2ccc(Cn3c(=O)sn(-c4ccc(Cl)cc4)c3=O)cc2)cc1 (stereo not drawn),95.8%
19,NC(=O)NC(=O)/C=C/C(=O)OCCCl,91.6%
20,COc1ccc(OC)c(-c2cc(-c3ccc(Cl)cc3)c3c(N)c(C(=O)c4ccc(Cl)cc4)sc3n2)c1,110%
21,O=C(Cn1cccc(Nc2ccccc2)c1=O)Nc1ccccc1,118%
22,CCCCC/C=C\C/C=C/CCCCCCCCNC(=O)Nc1ccc([N+](=O)[O-])cc1,4.75% (active)
